Measurements: PubChem BioAssay AID1159580 (chemical genetic matrix, 2015)
Several values for one entry are separate records, joined by “and”; a condition that tells them apart may be missing. Identical values can stand only once. Out of some 5,500 compounds screened, about 2,000 (36%) were called active. Not shown: some 18% with an inconclusive outcome. Cut-off read from the data, not from the text of the source: active = normalized growth mostly below about 0.91 (no sharp cut-off); inconclusive = no clear call, values can overlap the other calls; inactive = mostly above about 0.92. The list shows a part of the results.

Experiment: chemical genetic growth profiling, strain panel (AID 1159580);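 note: tested at 20 µM; growth read once vehicle control cultures reached saturation at 30 °C; 1 = growth at the plate median or of vehicle wells; lower values mean less growth of the strain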
Conditions: S. cerevisiae deletion strains, growth OD

Measured: normalized growth

CC(=O)Oc1ccc(C(c2ccc(OC(C)=O)cc2)c2ccccn2)cc1
inactive: locus YAL021C, strain ccr4, active compounds read low 1.02 | locus YAL026C, strain drs2, active compounds read low 1.02 | locus YAL030W, strain snc1, active compounds read low 1.01 | locus YBL061C, strain skt5, active compounds read low 1.01 | locus YBR009C, strain hhf1, active compounds read low 1.04 | locus YBR021W, strain FUR4, active compounds read low 0.998 | locus YBR023C, strain chs3, active compounds read low 1.02 | locus YBR171W, strain sec66, active compounds read low 1.02 | locus YBR229C, strain ROT2, active compounds read low 0.969 | locus YBR231C, strain swc5, active compounds read low 0.997 | locus YBR279W, strain paf1, active compounds read low 1.01 | locus YCL011C, strain gbp2, active compounds read low 1.02 | locus YCL016C, strain dcc1, active compounds read low 1.02 | locus YCL029C, strain bik1, active compounds read low 0.988 | locus YCL069W, strain vba3, active compounds read low 1.01 | locus YCR088W, strain abp1, active compounds read low 1.02 | locus YDL005C, strain med2, active compounds read low 1.01 | locus YDL035C, strain GPR1, active compounds read low 1.03 | locus YDL040C, strain nat1, active compounds read low 1.01 | locus YDL074C, strain BRE1, active compounds read low 0.995 | locus YDL101C, strain DUN1, active compounds read low 0.974 | locus YDL185W, strain tfp1, active compounds read low 0.993 | locus YDL192W, strain arf1, active compounds read low 0.984 | locus YDR001C, strain nth1, active compounds read low 1.02 | locus YDR069C, strain doa4, active compounds read low 1.01 | locus YDR101C, strain arx1, active compounds read low 0.996 | locus YDR137W, strain rgp1, active compounds read low 1.02 | locus YDR150W, strain NUM1, active compounds read low 0.99 | locus YDR159W, strain sac3, active compounds read low 0.993 | locus YDR162C, strain NBP2, active compounds read low 1.03 | locus YDR195W, strain ref2 0.985 | locus YDR297W, strain sur2, active compounds read low 1.02 | locus YDR318W, strain mcm21, active compounds read low 0.994 | locus YDR334W, strain swr1, active compounds read low 1.02 | locus YDR335W, strain msn5, active compounds read low 1.02 | locus YDR388W, active compounds read low 0.987 | locus YDR392W, strain spt3, active compounds read low 1.03 | locus YDR502C, strain sam2, active compounds read low 0.999 | locus YEL003W, strain gim4, active compounds read low 1.02 | locus YEL037C, strain rad23, active compounds read low 1.02 | locus YEL061C, strain CIN8 (second series), active compounds read low 1.01 | locus YEL061C, strain CIN8, active compounds read low 0.99 | locus YER015W, strain faa2, active compounds read low 1.01 | locus YER016W, strain bim1, active compounds read low 1.03 | locus YER110C, active compounds read low 0.977 | locus YER111C, strain swi4, active compounds read low 1.01 | locus YER155C, strain BEM2 (second series), active compounds read low 1.03 | locus YER155C, strain BEM2, active compounds read low 0.983 | locus YER167W, strain BCK2, active compounds read low 1 | locus YFR010W, strain ubp6, active compounds read low 0.996 | locus YGL078C, strain dbp3, active compounds read low 0.991 | locus YGL086W, strain mad1, active compounds read low 0.982 | locus YGL167C, strain pmr1, active compounds read low 1.03 | locus YGL173C, strain kem1, active compounds read low 1.02 | locus YGL227W, strain vid30, active compounds read low 1.01 | locus YGL240W, strain doc1, active compounds read low 1 | locus YGL248W, strain PDE1, active compounds read low 0.966 | locus YGL253W, strain hxk2, active compounds read low 1.03 | locus YGR135W, strain pre9, active compounds read low 0.996 | locus YGR229C, strain SMI1, active compounds read low 1.01 | locus YGR252W, strain gcn5, active compounds read low 0.961 | locus YHR013C, strain ard1, active compounds read low 1.06 | locus YHR027C, strain rpn1, active compounds read low 1.02 | locus YHR030C, strain SLT2, active compounds read low 0.99 and 1.02 | locus YHR079C, strain IRE1 (second series), active compounds read low 0.993 | locus YHR079C, strain IRE1, active compounds read low 0.983 | locus YHR094C, strain hxt1, active compounds read low 0.989 | locus YHR129C, strain ARP1, active compounds read low 0.989 | locus YHR142W, strain chs7, active compounds read low 1.01 | locus YHR200W, strain rpn10, active compounds read low 0.984 | locus YIL066C, strain RNR3, active compounds read low 1.02 | locus YIL073C, strain SPO22, active compounds read low 1.01 | locus YIL125W, strain kgd1, active compounds read low 0.985 | locus YIR030C, strain dcg1, active compounds read low 0.999 | locus YJL092W, strain hpr5, active compounds read low 1.01 | locus YJL095W, strain BCK1 (second series), active compounds read low 1.03 | locus YJL095W, strain BCK1, active compounds read low 0.975 and 1 | locus YJL115W, strain asf1, active compounds read low 1.01 | locus YJL129C, strain trk1, active compounds read low 1.03 | locus YJL134W, strain LCB3, active compounds read low 0.987 | locus YJL154C, strain vps35, active compounds read low 1.01 | locus YJL164C, strain tpk1, active compounds read low 1.02 | locus YJL166W, strain qcr8, active compounds read low 1 | locus YJL168C, strain set2, active compounds read low 0.985 | locus YJL187C, strain SWE1 (second series), active compounds read low 0.967 | locus YJR043C, strain POL32, active compounds read low 1.02 | locus YJR066W, strain TOR1, active compounds read low 0.976
